Assays:
Settings in all cases: concentration: 1 μM, replicates: in singlicate; n = 1
ACVR1B = system: ACVR1B
ACVR1 = system: ACVR1
ACVR2A = system: ACVR2A
ACVR2B = system: ACVR2B
ACVRL1 = system: ACVRL1
ADCK3 = system: T1, ADCK3
T1 construct: gene CABC1

ADCK4 = system: ADCK4
AKT1 = system: AKT1
AKT2 = system: AKT2
AKT3 = system: AKT3
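Also: KINOMEscan kinase panel screen.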

Row | SMILES | %Inh (ACVR1B) [%] | %Inh (ACVR1) [%] | %Inh (ACVR2A) [%] | %Inh (ACVR2B) [%] | %Inh (ACVRL1) [%] | %Inh (ADCK3) [%] | %Inh (ADCK4) [%] | %Inh (AKT1) [%] | %Inh (AKT2) [%] | %Inh (AKT3) [%]
1 | Cn1c(=O)c(F)c(Nc2ccc(I)cc2F)c2c(=O)n(OC[C@H](O)CO)cnc21 | 0 | 14 | 29 | 28 | 1 | 21 | 0 | 15 | 0 | 0
2 | COc1cc(Nc2nccc(N3CCC(NC(=O)C4COc5ccccc5O4)C3)n2)cc(OC)c1OC (stereo not drawn) [GSK1379761] | 0 | 20 | 22 | 13 | 0 | 10 | 65 | 0 | 9 | 0
3 | O=C(Nc1n[nH]c2nc(-c3ccccc3)c(Br)cc12)C1CC1 [SB-708998] | 0 | 21 | 24 | 7 | 21 | 4 | 1 | 7 | 4 | 0
4 | CCn1c(-c2nonc2N)nc2ccccc21 [SB-693162/GW549034] | 1 | 0 | 0 | 0 | 0 | 4 | 0 | 0 | 1 | 0
5 | Nc1nc(-c2ccccc2F)c(-c2ccnc3ccccc23)s1 [GW560459] | 0 | 6 | 0 | 0 | 0 | 0 | 22 | 0 | 0 | 0
6 | Cc1ccc(-c2ccc3c(ccc4sc5c(c43)NC[C@@H](C)N=C5N(C)C)n2)cn1 | 0 | 0 | 0 | 0 | 12 | 0 | 0 | 0 | 0 | 0
7 | Cl.NS(=O)(=O)c1cccc(Nc2cc(-c3ccc(F)cc3)n[nH]2)c1 [GW824645] | 0 | 0 | 0 | 0 | 0 | 0 | 0 | 0 | 0 | 0
8 | COc1cc(Nc2nccc(N3CCC(NC(=O)C(C)c4ccc(Cl)cc4)C3)n2)cc(OC)c1OC (stereo not drawn) [GSK1379757] | 0 | 4 | 0 | 12 | 0 | 3 | 69 | 0 | 0 | 0
9 | FC(F)(F)c1ccc(-c2ncn(CCCN3CCOCC3)c2-c2ccncc2)cc1 [SB-217780] | 10 | 0 | 0 | 0 | 4 | 1 | 8 | 0 | 0 | 28
10 | CCC(=O)c1c(-c2ccccc2)c2cc(Cl)ccc2c(=O)n1Cc1cc(S(C)(=O)=O)n(CC(F)F)n1 | 0 | 0 | 0 | 0 | 0 | 0 | 0 | 0 | 0 | 0
11 | CC(C)(C)c1ccc(C(=O)Nc2cn3cc(-c4ccccc4)ccc3n2)cc1 | 0 | 5 | 0 | 0 | 5 | 25 | 0 | 0 | 0 | 0
12 | CCC(=O)c1c(-c2ccccc2)c2cc(Cl)ccc2c(=O)n1Cc1cc(S(C)(=O)=O)n(CCC(C)(C)O)n1 | 10 | 2 | 0 | 9 | 17 | 27 | 1 | 0 | 14 | 17
13 | COC(=O)c1c(-c2ccccc2)c2cc(C)ccc2c(=O)n1Cc1ccccc1 | 0 | 0 | 7 | 0 | 0 | 0 | 0 | 0 | 3 | 0
14 | CCc1ccc(-c2ccc3c(c2)-c2nn(C)cc2S(=O)(=O)N3C)cc1 | 0 | 0 | 21 | 1 | 0 | 0 | 0 | 0 | 3 | 0
15 | COc1cc2ncn(-c3cc(OCc4ccc(S(C)(=O)=O)cc4)c(C(N)=O)s3)c2cc1OC [GW869979] | 0 | 51 | 0 | 0 | 4 | 31 | 0 | 0 | 0 | 0
16 | Nc1nc(N)c2nc(-c3ccccc3)[nH]c2n1 [SKF-12778] | 18 | 6 | 27 | 26 | 3 | 0 | 22 | 15 | 8 | 15
17 | CCC(=O)c1c(-c2ccccc2)c2cc(Cl)ccc2c(=O)n1Cc1ccc(C(=O)O)cc1 | 0 | 11 | 0 | 0 | 0 | 0 | 0 | 0 | 0 | 0
18 | Nc1ncnc2c1ncn2-c1cccc2ccccc12 [SKF-97184] | 0 | 0 | 0 | 0 | 26 | 0 | 52 | 8 | 0 | 0

— publication PMC5540273 (PLoS ONE, 2017)
